We go through 6 compounds from PubChem BioAssay (NCATS).

Results filed as inconclusive are left out. Active and inactive are the calls of the source. Unless noted, calls come from the whole dose curve.

Test [1] concerns the target Luciferin 4-monooxygenase (Photinus pyralis) (UniProt P08659). Description: Biochemical firefly luciferase enzyme assay for NPC (AID 624030; active = well fitted curve in the direction sought with a large enough effect; an effect the other way counts as inactive or inconclusive;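 note: purified P. pyralis luciferase at 10 nM with luciferin and ATP substrate; series mostly up to about 59 µM; 0% = DMSO and -100% = full luciferase inhibition by PTC124 control; nearly all actives have a fitted effect of over 70% in size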). In a few lines:
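Counter-screen for direct inhibition of the luciferase enzyme by approved-drug library compounds, run at 10 nM enzyme in 50 mM Tris acetate (final). Luminescence was read within 5 min of enzyme-buffer addition and normalized to PTC124 versus DMSO (0%).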

A short description of test [2]: S16 Schwann cell viability assay (CellTiter-Glo assay) (AID 624031; active = well fitted curve in the direction sought with a large enough effect; an effect the other way counts as inactive or inconclusive;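 note: native untransfected S16 rat Schwann cells; series mostly up to about 58 µM; plate controls were DMSO-treated cells for no effect and cell-free wells for full effect; nearly all actives have a fitted effect of over 70% in size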). In a few lines: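 Concentration-effect curves come from CellTiter-Glo luminescence of S16 rat Schwann cells after 24 h compound exposure. Each reading was normalized to DMSO wells (0%) and wells without cells, and curves were ranked by r2 and response magnitude.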
Background: ATP-based viability assays read luminescence as a measure of living cells.

Test [3] is described as follows: S16 Schwann cell PMP22 intronic element firefly luciferase assay (AID 624032; active = well fitted curve in the direction sought with a large enough effect; an effect the other way counts as inactive or inconclusive;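 note: series mostly up to about 58 µM; plate controls were DMSO for no effect and PTC124 positive control mean for full effect; nearly all actives have a fitted effect of over 30% in size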). In a few lines: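 Rat S16 Schwann cells stably carrying a PMP22 intronic element-driven Fluc reporter were seeded overnight, then exposed to compounds for 24 h at 37 °C. Luminescence was normalized to PTC124 (positive control) and DMSO (0% activity).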
The nature of test [4]: S16 Schwann cell PMP22 intronic element beta-lactamase assay (AID 624044).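 Note: 0% = DMSO and -100% = potassium clavulanate positive control; nearly all actives have a fitted effect of over 15% in size.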 In a few lines:
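Rat S16 Schwann cells with beta-Lac driven by a PMP22 intronic element, compound-treated 24 h at 37 °C. LiveBLAzer FRET B/G read: 460 nm normalized to potassium clavulanate vs DMSO; 535 nm FRET as viability; concentration-effect curves classified.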

Test [5] concerns the target Vitamin D3 receptor (Homo sapiens) (UniProt P11473). Description: qHTS assay for small molecule agonists of vitamin D receptor signaling (AID 588543).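 Note: 0% = DMSO basal and 100% = reference agonist control.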 In a few lines:
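VDR-UAS-bla HEK293T cells, 2000/well, 2% charcoal-stripped FBS; compound titration 16 h at 37 C; CCF4 beta-lactamase ratio read. Normalized to 50 nM 1-alpha,25-dihydroxyvitamin D3 (100%) and DMSO; Hill fit gives EC50, efficacy.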

A short description of test [6]: qHTS assay for small molecule agonists of retinoid X receptor alpha signaling (AID 588544).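 For activation: 0% = DMSO basal wells and 100% = reference agonist.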 The note with it: HEK293T RXRa-UAS-bla, beta-lactamase reporter, 18 h; 530 nm emission.
In test [7] the target is Retinoic acid receptor RXR-alpha (Homo sapiens) (UniProt P19793). The test is described as above.
Test [8] has as its target Thyroid hormone receptor beta (Homo sapiens) (UniProt P10828). Kind of test: qHTS assay for small molecule agonists of thyroid hormone receptor beta signaling (AID 588545). In a few lines:
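Cells (2500/well) were seeded, incubated 4 hrs at 37 C, dosed with a compound series, incubated 18 hrs, loaded with CCF4 dye for 2 hrs at RT, then read for fluorescence. Data were scaled between DMSO (0%) and 10 nM T3 (100%).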
(qHTS replaces the single test concentration by a dilution series.)

The nature of test [9]: qHTS assay for small molecule antagonists of retinoid X receptor alpha signaling (AID 588546; active = well fitted inhibition curve with a large enough effect in the signal ratio, with a control signal flat, not every such curve was filed as active; the % refers to the signal ratio;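 note: cells stimulated with 9-cis-retinoic acid as agonist; % is set by controls: 0 for no effect and ±100 for the full control effect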). To be noted: HEK293T RXRa-UAS-bla, beta-lactamase ratio, antagonist mode; measured here: W530 green channel, cytotoxicity proxy. In a few lines: (§1)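 Beta-lactamase reporter inhibition, read as CCF4 fluorescence ratio (ex 405, em 460/530 nm) after 2 h at RT. HEK293T UAS-bla cells, 2500/well, were stimulated with 9-cis-RA at 500 or 100 nM final alongside test compound for 18 h at 37 C.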

Test [10] addresses Retinoic acid receptor RXR-alpha (Homo sapiens) (UniProt P19793). The test is described as above. The note with it: HEK293T RXRa-UAS-bla, beta-lactamase ratio, antagonist mode. In a few lines: as §1
The target in test [11] is Thyroid hormone receptor beta (Homo sapiens) (UniProt P10828). Description: qHTS assay for small molecule antagonists of thyroid hormone receptor beta signaling (AID 588547; active = well fitted inhibition curve with a large enough effect in the signal ratio, with a control signal flat, not every such curve was filed as active; the % refers to the signal ratio;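 note: cells stimulated with 0.4 nM T3 agonist during compound exposure; series mostly up to about 77 µM; % is set by controls: 0 for no effect and ±100 for the full control effect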). To be noted: TR-UAS-bla HEK293, beta-lactamase ratio, antagonist mode, 18 h. In a few lines:
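TR-UAS-bla GripTite HEK293 cells in 2% charcoal/dextran FBS medium were preincubated 4 h at 37 C, given compound (0.59 nM to 92 uM) plus 0.4 nM T3 (final) for 18 h, then CCF4 for 2 h at RT; Hill fit gave IC50.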

For test [12], the target named is Voltage-gated inwardly rectifying potassium channel KCNH2 (Homo sapiens) (UniProt Q12809). Kind of test: qHTS Assay for Small Molecule Inhibitors of the Human hERG Channel Activity (AID 588834; active = well fitted curve in the direction sought with a large enough effect; an effect the other way counts as inactive or inconclusive;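 note: top concentration of the series differs between compounds; % is set by controls: 0 for no effect and ±100 for the full control effect; lower thallium flux fluorescence means stronger hERG block; nearly all actives have a fitted effect of over 50% in size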). In a few lines:
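U2OS cells BacMam-transduced with hERG, 2000 cells/well, compound ~10 min at 37 °C before stimulation buffer. FluxOR thallium flux fluorescence read kinetically on FDSS; decrease indicates block; AC50 from Hill fits.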

Test [13] is described as follows: qHTS assay for small molecule agonists of the antioxidant response element (ARE) signaling pathway (AID 651741; active = well fitted activation curve with a large enough effect in the signal ratio; the % refers to the signal ratio; note: % of control where 0% means no effect). In a few lines: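 ARE-bla HepG2 cells (beta-lactamase reporter under ARE control) were plated at 2,000 cells/well, preincubated 5 h at 37 C/5% CO2, then treated with DMSO-dissolved compounds for 16 h at 37 C; LiveBLAzer B/G FRET substrate added, fluorescence read after 2 h at room temperature.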

Test [14] in a line: qHTS assay for small molecule disruptors of the mitochondrial membrane potential - 1 hr assay (AID 651754). Note: % is set by controls: 0 for no effect and ±100 for the full control effect; nearly all actives have a fitted effect of over 35% in size. In a few lines: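 HepG2 cells, attached overnight at 37C, were exposed to compound or DMSO vehicle for 1 hr at 37C, 5% CO2, then stained with Mito-MPS dye for 30 min. Red aggregate versus green monomer fluorescence reports membrane potential.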
The nature of test [15]: qHTS assay for small molecule disruptors of the mitochondrial membrane potential - 5 hr assay (AID 651755). Note: % is set by controls: 0 for no effect and ±100 for the full control effect; nearly all actives have a fitted effect of over 40% in size. In a few lines:
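HepG2 cells, attached overnight at 37C, were exposed to compound or DMSO for 5 hr at 37C, 5% CO2. Mito-MPS dye was then added for 30 min, and fluorescence read at 490/535 nm (monomers) and 540/590 nm (aggregates).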

The target of test [16] is Tumor necrosis factor (Homo sapiens) (UniProt P01375). Kind of test: qHTS assay to identify small molecules that stimulate Tumor Necrosis Factor-alpha (TNF-alpha) secretion (AID 651757; active = well fitted curve in the direction sought with a large enough effect in the signal ratio; the % refers to the signal ratio; note: 0% is about no effect). In a few lines:
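THP-1 cells were exposed to compounds for 17 hrs at 37 C, after which secreted TNF-alpha was measured by homogeneous HTRF (TR-FRET) using cryptate- and XL665-labeled anti-TNF-alpha antibodies, read after 3 hr at room temperature.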

Test [17] can be described thus: qHTS assay for small molecule activators of the p53 signaling pathway (AID 651743; active = well fitted activation curve with a large enough effect in the signal ratio, not every such curve was filed as active; the % refers to the signal ratio; note: series mostly up to about 92 µM; % of control where 0% means no effect). To be noted: HCT-116 p53RE-bla, beta-lactamase FRET ratio, 16 h; stronger effect = higher value. In a few lines: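 p53RE-bla HCT-116 cells with a stably integrated beta-lactamase reporter under p53 response elements were plated, rested 5 hours at 37 C/5% CO2, then exposed to compounds in DMSO for 16 hours at 37 C. LiveBLAzer B/G FRET substrate was read after 2 hours at room temperature.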

The nature of test [18]: qHTS assay for small molecule activators of the nuclear factor-kappa B (NF-kB) signaling pathway (AID 651749; active = well fitted activation curve with a large enough effect in the signal ratio; the % refers to the signal ratio; note: series mostly up to about 77 µM; % of control where 0% means no effect). The note with it: NF-kB-bla ME-180 cells, beta-lactamase FRET ratio, 16 h; stronger effect = higher value. In a few lines: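 ME-180 cells stably carrying a beta-lactamase reporter under an NF-kB response element were exposed to compound or DMSO vehicle for 16 hr at 37C, 5% CO2. Pathway activation was read by FRET, since reporter expression disrupts FRET.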

The nature of test [19]: qHTS assay to identify small molecules that stimulate interleukin-8 (IL-8) secretion (AID 651758; active = well fitted activation curve with a large enough effect in the signal ratio; the % refers to the signal ratio; note: 0% is about no effect). In a few lines: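 THP-1, 2000 cells/well; cpd 16 h, 37 C; add cryptate + XL665 anti-IL-8 Abs; RT 1-3 h; TR-FRET read.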
The nature of test [20]: qHTS assay for environmental chemicals that activate the Aryl hydrocarbon Receptor (AhR) signaling pathway (AID 651777; active = well fitted curve in the direction sought with a large enough effect; an effect the other way counts as inactive or inconclusive; note: potency is the fitted concentration of half-maximal effect; nearly all actives have a fitted effect of over 15% in size). The note with it: 1A2-DRE human hepatoma cells, luciferase, 24 h. In a few lines:
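Stable CYP1A2 promoter/DRE-luciferase human hepatoma line treated 24 hr; One-Glo luminescence, 30 min RT.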

Chain of Retinoic acid receptor RXR-alpha (Homo sapiens) (P19793 whole entry, looked up): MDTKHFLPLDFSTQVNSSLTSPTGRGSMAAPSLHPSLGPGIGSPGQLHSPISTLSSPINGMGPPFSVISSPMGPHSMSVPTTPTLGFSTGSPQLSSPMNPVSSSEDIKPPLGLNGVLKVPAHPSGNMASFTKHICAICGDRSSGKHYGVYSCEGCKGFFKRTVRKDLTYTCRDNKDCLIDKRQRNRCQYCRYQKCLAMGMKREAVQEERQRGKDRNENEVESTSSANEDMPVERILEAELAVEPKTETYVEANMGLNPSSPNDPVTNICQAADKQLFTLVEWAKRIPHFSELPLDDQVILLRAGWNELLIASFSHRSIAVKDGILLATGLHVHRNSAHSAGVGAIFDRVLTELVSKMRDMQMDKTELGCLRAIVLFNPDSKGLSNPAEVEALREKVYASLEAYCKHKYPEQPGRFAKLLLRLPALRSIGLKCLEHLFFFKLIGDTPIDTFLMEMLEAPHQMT
Chain of Vitamin D3 receptor (Homo sapiens) (P11473 whole entry, looked up): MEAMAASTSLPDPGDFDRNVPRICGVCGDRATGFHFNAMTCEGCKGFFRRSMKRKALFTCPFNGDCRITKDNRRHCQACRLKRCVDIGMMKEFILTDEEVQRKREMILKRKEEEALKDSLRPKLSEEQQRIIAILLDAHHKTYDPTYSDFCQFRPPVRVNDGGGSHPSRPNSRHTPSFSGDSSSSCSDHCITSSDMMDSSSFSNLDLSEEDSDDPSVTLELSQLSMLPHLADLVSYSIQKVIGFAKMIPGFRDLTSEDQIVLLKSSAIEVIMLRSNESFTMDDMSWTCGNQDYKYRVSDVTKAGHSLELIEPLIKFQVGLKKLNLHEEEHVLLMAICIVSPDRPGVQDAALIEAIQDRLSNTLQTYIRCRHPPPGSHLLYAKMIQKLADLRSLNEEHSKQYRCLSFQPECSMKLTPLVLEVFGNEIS
Chain of Luciferin 4-monooxygenase (Photinus pyralis) (P08659 whole entry, looked up): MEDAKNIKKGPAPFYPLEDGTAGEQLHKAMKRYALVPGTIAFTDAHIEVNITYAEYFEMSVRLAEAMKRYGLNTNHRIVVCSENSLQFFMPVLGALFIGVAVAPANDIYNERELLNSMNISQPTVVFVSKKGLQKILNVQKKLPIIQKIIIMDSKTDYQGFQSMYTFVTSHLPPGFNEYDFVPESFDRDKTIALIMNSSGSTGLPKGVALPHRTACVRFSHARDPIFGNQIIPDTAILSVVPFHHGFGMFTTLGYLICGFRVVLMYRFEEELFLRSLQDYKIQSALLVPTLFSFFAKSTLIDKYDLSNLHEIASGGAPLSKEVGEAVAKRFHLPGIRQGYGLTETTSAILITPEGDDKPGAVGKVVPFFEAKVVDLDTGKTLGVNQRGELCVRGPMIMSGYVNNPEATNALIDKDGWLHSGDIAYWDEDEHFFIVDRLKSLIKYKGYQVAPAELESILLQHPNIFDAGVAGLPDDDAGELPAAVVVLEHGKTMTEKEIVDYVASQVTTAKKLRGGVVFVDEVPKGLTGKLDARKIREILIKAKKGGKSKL
Chain of Thyroid hormone receptor beta (Homo sapiens) (P10828 whole entry, looked up): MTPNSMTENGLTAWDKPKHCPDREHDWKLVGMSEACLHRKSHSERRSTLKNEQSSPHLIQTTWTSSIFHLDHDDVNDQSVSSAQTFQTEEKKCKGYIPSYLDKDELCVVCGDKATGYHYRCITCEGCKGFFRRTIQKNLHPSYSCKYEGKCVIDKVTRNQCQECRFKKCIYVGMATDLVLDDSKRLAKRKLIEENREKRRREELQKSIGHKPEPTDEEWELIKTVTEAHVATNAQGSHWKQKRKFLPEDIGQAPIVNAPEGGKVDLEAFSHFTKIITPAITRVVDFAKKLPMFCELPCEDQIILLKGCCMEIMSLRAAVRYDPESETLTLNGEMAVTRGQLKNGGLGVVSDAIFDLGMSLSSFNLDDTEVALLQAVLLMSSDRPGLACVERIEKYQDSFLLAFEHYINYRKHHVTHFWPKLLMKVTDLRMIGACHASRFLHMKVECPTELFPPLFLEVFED
Chain of Voltage-gated inwardly rectifying potassium channel KCNH2 (Homo sapiens) (Q12809 whole entry, looked up): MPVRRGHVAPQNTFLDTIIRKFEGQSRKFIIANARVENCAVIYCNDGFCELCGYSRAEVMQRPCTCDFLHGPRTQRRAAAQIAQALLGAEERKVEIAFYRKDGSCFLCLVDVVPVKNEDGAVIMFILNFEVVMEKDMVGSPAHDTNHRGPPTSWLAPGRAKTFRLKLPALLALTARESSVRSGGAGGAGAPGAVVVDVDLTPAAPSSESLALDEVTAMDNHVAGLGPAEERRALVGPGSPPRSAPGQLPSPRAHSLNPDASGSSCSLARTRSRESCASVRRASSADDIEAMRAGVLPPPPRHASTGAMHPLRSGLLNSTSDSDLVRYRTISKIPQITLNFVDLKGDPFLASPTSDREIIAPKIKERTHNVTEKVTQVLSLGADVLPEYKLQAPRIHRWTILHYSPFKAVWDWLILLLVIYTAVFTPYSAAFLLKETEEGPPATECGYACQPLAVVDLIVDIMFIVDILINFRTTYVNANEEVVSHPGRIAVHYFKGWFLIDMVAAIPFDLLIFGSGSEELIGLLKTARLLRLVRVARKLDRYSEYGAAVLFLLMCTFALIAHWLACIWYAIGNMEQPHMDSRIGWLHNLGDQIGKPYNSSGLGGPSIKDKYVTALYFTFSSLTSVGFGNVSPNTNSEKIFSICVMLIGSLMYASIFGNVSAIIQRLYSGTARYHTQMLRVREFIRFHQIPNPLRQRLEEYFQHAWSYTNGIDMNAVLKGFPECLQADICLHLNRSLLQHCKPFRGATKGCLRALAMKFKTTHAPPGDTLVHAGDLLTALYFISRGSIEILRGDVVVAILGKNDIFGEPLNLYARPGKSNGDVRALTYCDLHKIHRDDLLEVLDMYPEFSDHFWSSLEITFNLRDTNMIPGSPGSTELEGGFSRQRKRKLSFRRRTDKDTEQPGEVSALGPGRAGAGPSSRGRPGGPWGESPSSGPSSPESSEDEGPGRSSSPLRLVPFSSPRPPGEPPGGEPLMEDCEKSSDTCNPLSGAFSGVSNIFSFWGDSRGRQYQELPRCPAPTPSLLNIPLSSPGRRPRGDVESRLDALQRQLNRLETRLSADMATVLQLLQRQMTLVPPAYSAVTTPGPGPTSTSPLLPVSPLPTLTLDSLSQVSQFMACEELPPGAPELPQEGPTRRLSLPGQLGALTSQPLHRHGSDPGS
Chain of Tumor necrosis factor (Homo sapiens) (P01375 whole entry, looked up): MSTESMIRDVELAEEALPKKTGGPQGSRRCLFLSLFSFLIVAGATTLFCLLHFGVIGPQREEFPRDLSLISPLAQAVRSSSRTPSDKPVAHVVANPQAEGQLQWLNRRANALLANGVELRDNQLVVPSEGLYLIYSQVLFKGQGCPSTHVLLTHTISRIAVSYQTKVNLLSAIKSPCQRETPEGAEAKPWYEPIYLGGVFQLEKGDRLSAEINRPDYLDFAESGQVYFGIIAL

For the compound `CCc1cccc2c3c([nH]c12)[C@@](CC)(CC(=O)O)OCC3`, the compound was classed as inactive in test [1], in test [2], in [3] and in [4].

For `C=C1C[C@]23C[C@@]1(O)CC[C@H]2[C@@]12C=C[C@H](O)[C@@](C)(C(=O)O1)[C@H]2[C@@H]3C(=O)O`, the call in test [5], in test [7], in [8], in test [12], in test [13] and in test [14] was inactive. In addition, the call in test [15] and in [16] was inactive. The max response is -10.6% in [6], 4.31% in test [9] and 6.93% (inactive) in test [10]. In addition, in test [11], the activity change % (negative = inhibition) was 23.9% (inactive).

For the compound `COc1ccc(CCC(=O)c2c(O)cc(O[C@@H]3O[C@H](CO)[C@@H](O)[C@H](O)[C@H]3O[C@@H]3O[C@@H](C)[C@H](O)[C@@H](O)[C@H]3O)cc2O)cc1O`, the call in [5], in [7], in test [8], in [12], in [13] and in test [14] was inactive. The call in test [15] and in test [19] was inactive. Further, the max response was 1.28% in test [6], -15.7% in test [9] and 10.3% (inactive) in test [10]. In [11], the activity change % (negative = inhibition) was -11.4% (inactive). Moreover, the activation in [17] is -3.41% (inactive); in [18], -2.14% (inactive).

With `CCOC(=O)C(CCc1ccccc1)NC(C)C(=O)N1Cc2ccccc2CC1C(=O)O` (configuration not stated), the call in test [1], in [2], in [3] and in test [4] was inactive.

`CCC(=O)OCC(=O)[C@@]1(OC(=O)CC)[C@@H](C)C[C@H]2[C@@H]3CCC4=CC(=O)C=C[C@]4(C)[C@@]3(F)[C@@H](O)C[C@@]21C`: in test [1], the compound was classed as inactive.

On to `O=C(/C=C/C=C/c1ccc2c(c1)OCO2)N1CCCCC1`, for which the outcome in [5], in [8] and in [13] was inactive. Besides, the activity change % (negative = inhibition) in [11] is -4.09% (inactive). Moreover, the activation was -2.18% (inactive) in [17] and -1.08% (inactive) in [18]. For the same compound, in test [20], the Potency is 14.1 µM (active).
